Screening results deposited in PubChem by Broad Institute.
Tgondii IFNg: inhibitors of Toxoplasma gondii growth with IFN-gamma; Toxoplasma gondii growth in IFN-gamma-treated host cells; stronger effect = lower value; activity change, negative = inhibition, % (test concentration not listed); 3.8% of 69,000 active; in the data active = activity change below about -70%, passing the limit was not always enough;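 also: host cells are HeLa cells infected with Toxoplasma gondii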
Numbers without * were called inactive; ! = repeats disagree. The sample as a whole holds a higher share of hits than the screen did.

SMILES | Tgondii IFNg
Cc1c(C)c(C)c2[nH]c(-c3ccc4c(c3)OCO4)nc2c1C | -95*
Cc1cn([C@@H]2C[C@@H](O)[C@H](CO)O2)c(=O)[nH]c1=O | 1
N#Cc1c(NC(=O)C2CC(c3cccc(Br)c3)=NO2)sc2c1CCC2 (centres undefined) | -20
COc1cc(COC2CN(C3CCCC3)CC(=O)N(C(C)C)C2)cc(OC)c1 (centres undefined) | 2
COC(=O)NC(C)CNc1nccc(-c2cn(C(C)C)nc2-c2cc(Cl)cc(NS(C)(=O)=O)c2F)n1 (centres undefined) | -71*
O=C(O)CN1CCOC2C(Cn3cccc3)CCC21 (centres undefined) | 51
COCCn1c2c(ccc1=O)CC(NCc1ccc(OC)cc1)CC2 (centres undefined) | -49
CC(C)NC(=O)N1CCOCC2(CCN(Cc3nccs3)C2)C1 (centres undefined) | 14
CN(Cc1nccn1C)c1ccc(-c2nccn2C)nn1 | -3
CN(CCc1noc(C2CC2)n1)C(=O)c1cccc(CC2CCNCC2)c1 | 8
Cc1cc(C)n(Cc2nc(-c3ccc(NC(=O)c4ccc(N(C)C)cc4)cc3)oc2C)n1 | 66
c1cnc(N2CCOCC3(CCN(Cc4ccc[nH]4)CC3)C2)nc1 | -2
Oc1ccc(CN2CCOc3c(O)cc(-c4cccc(Cl)c4)cc3C2)cc1 | 3
CCOc1ccc(N(Cc2nc(-c3ccc(C)cc3)oc2C)S(=O)(=O)c2ccccc2)cc1 | 15
COC(=O)C1(Cc2ccccc2F)NC(=O)CC2CCC1N2Cc1ccccc1 (centres undefined) | -77*
COc1ccc(NS(=O)(=O)c2cc3c4c(c2)CCN4C(=O)CC3)cc1 | -15
O=C(NC(=O)c1cnccc1C(F)(F)F)Nc1ccc(Cl)cc1Cl | -54
Cc1ccc(C(=O)Nc2ccc(-c3nc(Cn4nc(C)cc4C)c(C)o3)cc2)c(C)c1 | 115
CCc1ccc(CN2CCC3(CC2)CC(c2cccnc2)C(=O)N3)o1 (centres undefined) | -58
O=C1Cc2c([nH]c3ccc([N+](=O)[O-])cc23)-c2ccccc2N1 | -74*
COc1ccc(S(=O)(=O)N2CCC(c3ccc4c(C)nn(C)c4n3)CC2)cc1 | -91*
COc1cc2c(cc1OC)C(c1sc3ccccc3c1Cl)=NCC2 | -113*
C=CCO[C@@H]1CN(C(=O)Cc2ccsc2)[C@H]2CCCO[C@@H]12 | -26
CCNc1ncc(C(=O)NC(C)Cn2nc(C)cc2C)cn1 (centres undefined) | -1
O=C(c1ccncn1)N1CCN(c2nc(-c3ccccc3)nc3c2CCC3)CC1 | -2
SMILES | Tgondii IFNg
COc1ccc(-c2ncnc3c2c(C(=O)N2CCCC2)c2ccccn23)cc1 | -50
CN(C)S(=O)(=O)c1ccc2c(c1)cc(C(=O)NCc1cccnc1)n2Cc1ccncc1 | 117
Cc1ccc(NC(=O)c2nc(Nc3ccccc3)c3ccccc3n2)cc1C | -36
CCCN1C(=O)CCc2cc(NC(=O)COc3ccc(F)cc3)ccc21 | 8
CN(C)CC(=O)N1CCCn2c(nnc2Cn2cccn2)C1 | -2
c1nc(N2CCC(N3CCCCC3)CC2)c2nc3n(c2n1)CCCC3 | 22
CCN(C(=O)c1cccc(NC(=O)c2cc(C)nc(C)n2)c1)c1ccccc1 | -7
CSc1ncc(C(=O)Nc2ccc(Oc3ccc4c(c3)OCO4)cc2)cn1 | -103*
C[C@@H]1CCCCO[C@H](CN(C)C(=O)C2CCCCC2)[C@H](C)CN([C@H](C)CO)C(=O)c2cc(NS(=O)(=O)c3ccccc3)ccc2O1 | -145*
CN(C)C(=O)CN1CCC2(CCCN2Cc2cnn(C)c2)CC1 | -55
Cc1nc(Cn2nc(C3CCNCC3)n(Cc3ccccc3)c2=O)no1 | 1
O=c1[nH]c(SCc2c(Cl)cccc2Cl)nc2ccnn12 | 68
O=C(c1ccno1)N1CCC2(CC1)CC(=O)N(CCO)c1ccccc12 | -2
CC1CCN(S(=O)(=O)c2ccc3c(ccc(=O)n3CC(=O)NCCC3=CCCCC3)c2)CC1 | -77*
Cc1cc(=O)n2[nH]c(C3CCCN3C(=O)c3ccccn3)cc2n1 (centres undefined) | -2
C=CCN1CCN(Cc2cc3n(n2)CCNC3)CC1 | -5
CC(=O)C1C(=O)[C@@H]2[C@H]3c4c[nH]c5cccc(c45)C[C@H]3C(C)(C)N2C1=O (some centres undefined) | -81*!
COc1cc(N2CCCn3cnc(COCCO)c3C2)ncn1 | 49
Cn1cc(-c2ccc3ccc(-n4ccc(C(=O)Nc5cccc(F)c5)n4)n3c2)cn1 | 39
CSc1ccc(CNC(=O)c2nnn(Cc3nc(-c4ccc(C)cc4)oc3C)c2C)cc1 | -48
CC(C)OCc1ncn2c1CN(Cc1cnn(C)c1)CCC2 | 72
CCN(CC)C(CNC(=O)c1ccc(=O)n(C)n1)c1ccccc1Cl (centres undefined) | -14
O=c1c2ccccc2oc2ccc(Cl)cc12 | 150
COc1ccccc1C(=O)C1C(=O)NC23CCN(C)CC2C1c1cc(Cl)ccc1O3 (centres undefined) | -87*
COc1ccc(-c2nc(Cn3nnc(-c4nc(-c5ccc(SC)cc5)no4)c3C)c(C)o2)cc1 | 16
SMILES | Tgondii IFNg
CO[C@H]1CN(C)C(=O)c2cc(NC(=O)c3cccc(F)c3)ccc2OC[C@@H](C)N(C)C[C@H]1C | 8
CCn1c(C2CCCN(c3cnc4ccc(Cl)cc4n3)C2)n[nH]c1=O (centres undefined) | -2
CSc1cccc(NC(=O)CN2C(=O)CCc3cc(S(=O)(=O)N4CCCC4)ccc32)c1 | 2
O=C(c1cccs1)N1CCc2c([nH]c3ccccc23)C1c1cccnc1 (centres undefined) | 10
CCOCCCn1c(SCc2ccccc2)nc2ccccc2c1=O | 12
CC(C)OCC(=O)Nc1cnn(CC(=O)Nc2ccc(F)cc2)c1 | 2
CCN(CC)c1ncnc2c1cnn2CC(=O)Nc1cccc(C)c1C | -3
COc1ccc(OC)c(CNc2nc(-c3nnc(-c4cccc(C)c4)o3)nc3ccccc23)c1 | -93*
COc1cccc(CNC(=O)N2CCC3(CC2)Nc2ccccc2-n2cccc23)c1 | 344
Cc1cc(CN2CCc3c(CNc4ncccn4)cncc3C2)oc1C | -1
CCN1C(=O)CCc2cc(NS(=O)(=O)c3cccc(Br)c3)ccc21 | 47
CCOC(=O)c1c(NC(=O)c2ccccc2)sc(C(=O)Nc2ccccc2)c1C | 3
Cc1ccc(S(=O)(=O)Nc2cc(C(C)(C)C)sc2C#N)cc1 | 1
Cc1cc(C)nc(Nc2ccc(O)cc2)n1 | -5
COC(=O)CC(=O)CSc1ccccn1 | -10
COc1ccc2[nH]cc(C(=O)CCl)c2c1 | -26
Cc1ccc(S(=O)(=O)N(C)C[C@@H]2Oc3cc(C#CC4CCCC4)ccc3S(=O)(=O)N([C@@H](C)CO)C[C@H]2C)cc1 | -109*
CC(C)NC(=O)Nc1ccc2c(c1)C(=O)N([C@@H](C)CO)C[C@@H](C)[C@H](CN(C)C(=O)C1CCCCC1)OCCCC[C@H](C)O2 | 333
O=C(/C=C/c1ccccc1)/C=C/c1ccccc1 | -98*
Cc1ccc2c(c1C)-n1cccc1C1(CCN(C(=O)CC3CCCC3)CC1)N2 | -88*
CCS(=O)(=O)N1CCN(c2nnc(-c3cccs3)c(-c3cccs3)n2)CC1 | 174
O=C(Cn1ncc2c(N3CCCCCC3)ncnc21)NCc1ccc(C(F)(F)F)cc1 | -82*
Cn1c(=O)c(C(=O)Nc2ccccc2)cc2cccnc21 | 256
CC(C)Cc1cc(C(=O)NCc2cnn3ccccc23)n(C)n1 | -34
CN(c1ccccc1)c1ccc2ccc(C(=O)N3CCC(N(C)C)C3)cn12 (centres undefined) | -7
